According to the supplement of paper PMC6411743:
± gives the standard deviation of the averaged measurements. About 6,500 targets were measured; listed, in parts, are those with the largest changes and a random draw of the rest.

Tests used:
Assay in all cases: NP40-soluble protein abundance relative to vehicle (solubility fold change) (ratio); higher = more soluble protein in presence of ATP
[1] = target: T1, UniProt O95983|O95983-2|K7EIE8
T1 sequence (whole entry): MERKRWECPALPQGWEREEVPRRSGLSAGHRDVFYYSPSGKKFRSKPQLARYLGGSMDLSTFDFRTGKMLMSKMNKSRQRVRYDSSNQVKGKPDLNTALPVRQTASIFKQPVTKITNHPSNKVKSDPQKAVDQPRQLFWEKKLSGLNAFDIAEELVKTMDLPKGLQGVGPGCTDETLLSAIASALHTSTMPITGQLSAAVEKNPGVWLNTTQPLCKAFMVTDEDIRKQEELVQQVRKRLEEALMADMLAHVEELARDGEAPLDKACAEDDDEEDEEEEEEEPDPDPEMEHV
Summary of the method: (§1)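 Values are fold changes against the detergent-processed vehicle, based on vsn-normalised intensities. Jurkat crude lysate was treated at eight concentrations from 0.1 to 10 mM (10 min at room temperature, then 3 min at 37 °C), solubilised with 0.8% NP40 and benzonase, ultracentrifuged and analysed by TMT-labelled LC-MS/MS over three independent experiments.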

UniProt P11177|P11177-2 = target: T2, UniProt P11177|P11177-2
T2 sequence (whole entry): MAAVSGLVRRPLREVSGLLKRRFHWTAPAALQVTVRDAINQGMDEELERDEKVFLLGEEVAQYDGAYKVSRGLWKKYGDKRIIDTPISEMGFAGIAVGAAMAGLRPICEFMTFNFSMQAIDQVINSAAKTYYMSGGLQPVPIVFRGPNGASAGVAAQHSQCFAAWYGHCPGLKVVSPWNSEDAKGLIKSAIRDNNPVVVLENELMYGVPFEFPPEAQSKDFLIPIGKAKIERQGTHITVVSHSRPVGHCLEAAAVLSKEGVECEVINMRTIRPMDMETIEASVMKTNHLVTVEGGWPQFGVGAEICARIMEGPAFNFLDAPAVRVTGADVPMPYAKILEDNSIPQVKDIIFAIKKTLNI
Summary of the method: as §1

[2] = target: T3, UniProt P29728-2|A0A087X0V5|P29728
T3 sequence (whole entry): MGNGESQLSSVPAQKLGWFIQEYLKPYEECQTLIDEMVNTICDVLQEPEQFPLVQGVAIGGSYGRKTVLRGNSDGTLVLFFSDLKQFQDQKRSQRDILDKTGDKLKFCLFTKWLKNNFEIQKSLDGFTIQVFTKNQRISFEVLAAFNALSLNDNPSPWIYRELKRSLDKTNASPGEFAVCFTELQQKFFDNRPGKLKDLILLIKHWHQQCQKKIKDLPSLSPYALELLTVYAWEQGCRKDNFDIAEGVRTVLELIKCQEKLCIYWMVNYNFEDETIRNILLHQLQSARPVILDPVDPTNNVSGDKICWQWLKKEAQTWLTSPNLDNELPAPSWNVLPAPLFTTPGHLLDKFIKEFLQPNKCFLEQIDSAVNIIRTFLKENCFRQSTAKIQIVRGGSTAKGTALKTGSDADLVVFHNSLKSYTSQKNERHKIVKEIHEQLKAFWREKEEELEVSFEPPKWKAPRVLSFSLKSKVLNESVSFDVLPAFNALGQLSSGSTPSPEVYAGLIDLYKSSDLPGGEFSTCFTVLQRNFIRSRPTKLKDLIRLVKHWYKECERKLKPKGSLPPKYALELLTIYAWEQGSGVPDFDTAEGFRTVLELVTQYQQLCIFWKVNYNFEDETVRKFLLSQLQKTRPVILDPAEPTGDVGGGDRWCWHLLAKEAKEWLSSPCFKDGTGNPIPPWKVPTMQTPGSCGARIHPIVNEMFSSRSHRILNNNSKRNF
Summary of the method: as §1

[3] = target: T4, UniProt P52594|P52594-2|P52594-3|P52594-4
T4 sequence (whole entry): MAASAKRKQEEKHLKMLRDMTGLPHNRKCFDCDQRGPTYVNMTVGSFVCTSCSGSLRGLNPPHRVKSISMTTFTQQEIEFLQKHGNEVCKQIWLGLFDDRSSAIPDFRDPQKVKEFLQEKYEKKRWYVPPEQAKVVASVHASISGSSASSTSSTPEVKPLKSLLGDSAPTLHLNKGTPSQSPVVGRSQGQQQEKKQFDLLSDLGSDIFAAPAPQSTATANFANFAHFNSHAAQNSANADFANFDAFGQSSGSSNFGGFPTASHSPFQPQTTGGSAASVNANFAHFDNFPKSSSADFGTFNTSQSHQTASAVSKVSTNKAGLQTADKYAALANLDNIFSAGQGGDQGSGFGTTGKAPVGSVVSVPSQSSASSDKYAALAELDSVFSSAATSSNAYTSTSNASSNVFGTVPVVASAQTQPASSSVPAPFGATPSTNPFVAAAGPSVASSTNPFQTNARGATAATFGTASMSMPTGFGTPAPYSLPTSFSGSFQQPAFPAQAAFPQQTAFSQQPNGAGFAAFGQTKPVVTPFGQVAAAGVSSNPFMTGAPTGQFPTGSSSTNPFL
Summary of the method: as §1

UniProt P52757|P52757-9 = target: T5, UniProt P52757|P52757-9
T5 sequence (whole entry): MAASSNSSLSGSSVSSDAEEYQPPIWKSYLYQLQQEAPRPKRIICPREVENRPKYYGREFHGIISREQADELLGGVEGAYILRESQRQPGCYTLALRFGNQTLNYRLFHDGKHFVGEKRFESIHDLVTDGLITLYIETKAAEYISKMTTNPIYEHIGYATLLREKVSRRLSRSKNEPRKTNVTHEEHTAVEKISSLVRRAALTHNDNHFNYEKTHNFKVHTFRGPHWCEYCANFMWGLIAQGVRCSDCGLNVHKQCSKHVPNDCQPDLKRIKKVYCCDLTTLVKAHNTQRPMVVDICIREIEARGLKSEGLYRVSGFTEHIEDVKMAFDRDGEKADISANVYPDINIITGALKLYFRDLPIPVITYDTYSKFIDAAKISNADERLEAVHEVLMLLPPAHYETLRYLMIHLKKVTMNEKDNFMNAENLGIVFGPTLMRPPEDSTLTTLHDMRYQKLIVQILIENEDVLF
Summary of the method: as §1

UniProt Q02040 = target: T6, UniProt Q02040
T6 sequence (whole entry): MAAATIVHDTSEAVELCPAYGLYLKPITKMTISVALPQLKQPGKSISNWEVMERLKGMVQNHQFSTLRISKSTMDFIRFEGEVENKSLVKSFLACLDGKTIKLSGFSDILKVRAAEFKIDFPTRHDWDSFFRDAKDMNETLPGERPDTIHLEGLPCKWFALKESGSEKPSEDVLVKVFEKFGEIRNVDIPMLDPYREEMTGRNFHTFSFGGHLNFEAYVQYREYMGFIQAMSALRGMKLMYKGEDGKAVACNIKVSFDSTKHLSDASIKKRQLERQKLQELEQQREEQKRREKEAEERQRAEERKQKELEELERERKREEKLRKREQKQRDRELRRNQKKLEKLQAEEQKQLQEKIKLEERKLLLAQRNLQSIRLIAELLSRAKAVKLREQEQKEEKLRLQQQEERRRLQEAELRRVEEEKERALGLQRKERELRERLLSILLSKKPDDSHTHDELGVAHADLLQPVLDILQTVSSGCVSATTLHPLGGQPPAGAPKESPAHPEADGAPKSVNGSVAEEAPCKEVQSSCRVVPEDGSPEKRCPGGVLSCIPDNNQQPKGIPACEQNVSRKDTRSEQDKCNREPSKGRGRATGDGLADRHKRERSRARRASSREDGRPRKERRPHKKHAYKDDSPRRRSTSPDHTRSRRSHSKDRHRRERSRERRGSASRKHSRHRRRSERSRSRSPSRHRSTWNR
Summary of the method: as §1

YWHAZ = target: T7, YWHAZ (UniProt P63104)
T7 sequence (whole entry): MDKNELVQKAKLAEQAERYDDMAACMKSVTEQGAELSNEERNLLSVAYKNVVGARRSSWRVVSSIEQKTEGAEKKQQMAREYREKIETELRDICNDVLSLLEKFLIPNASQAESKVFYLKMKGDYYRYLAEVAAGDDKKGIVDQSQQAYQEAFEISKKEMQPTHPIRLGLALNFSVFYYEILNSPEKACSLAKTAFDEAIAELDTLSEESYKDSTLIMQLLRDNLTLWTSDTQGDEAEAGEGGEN
Summary of the method: as §1

Nc1ncnc2c1ncn2[C@@H]1O[C@H](COP(=O)(O)OP(=O)(O)OP(=O)(O)O)[C@@H](O)[C@H]1O [adenosine triphosphate]
NP40-soluble protein abundance ([1]; concentration: 6mM): 1.02 ± 0.16
NP40-soluble protein abundance ([1]; concentration: 8mM): 1.01 ± 0.065
NP40-soluble protein abundance ([1]; concentration: 10mM): 0.92 ± 0.082
NP40-soluble protein abundance (UniProt P11177|P11177-2; concentration: 1mM): 1.14 ± 0.069
NP40-soluble protein abundance (UniProt P11177|P11177-2; concentration: 2mM): 1.04 ± 0.041
NP40-soluble protein abundance (UniProt P11177|P11177-2; concentration: 4mM): 1 ± 0.05
NP40-soluble protein abundance (UniProt P11177|P11177-2; concentration: 6mM): 1.02 ± 0.18
NP40-soluble protein abundance (UniProt P11177|P11177-2; concentration: 8mM): 1.05 ± 0.14
NP40-soluble protein abundance (UniProt P11177|P11177-2; concentration: 10mM): 1.02 ± 0.12
NP40-soluble protein abundance ([2]; concentration: 1mM): 1.73 ± 0.11
NP40-soluble protein abundance ([2]; concentration: 2mM): 1.65 ± 0.019
NP40-soluble protein abundance ([2]; concentration: 4mM): 1.7 ± 0.046
NP40-soluble protein abundance ([2]; concentration: 6mM): 1.55 ± 0.12
NP40-soluble protein abundance ([2]; concentration: 8mM): 1.74 ± 0.042
NP40-soluble protein abundance ([2]; concentration: 10mM): 1.68 ± 0.047
NP40-soluble protein abundance ([3]; concentration: 1mM): 0.945 ± 0.033
NP40-soluble protein abundance ([3]; concentration: 2mM): 0.961 ± 0.012
NP40-soluble protein abundance ([3]; concentration: 4mM): 0.963 ± 0.019
NP40-soluble protein abundance ([3]; concentration: 6mM): 0.987 ± 0.037
NP40-soluble protein abundance ([3]; concentration: 8mM): 0.93 ± 0.052
NP40-soluble protein abundance ([3]; concentration: 10mM): 0.918 ± 0.033
NP40-soluble protein abundance (UniProt P52757|P52757-9; concentration: 1mM): 0.952 ± 0.13
NP40-soluble protein abundance (UniProt P52757|P52757-9; concentration: 2mM): 0.971 ± 0.14
NP40-soluble protein abundance (UniProt P52757|P52757-9; concentration: 4mM): 1 ± 0.23
NP40-soluble protein abundance (UniProt P52757|P52757-9; concentration: 6mM): 0.948 ± 0.094
NP40-soluble protein abundance (UniProt P52757|P52757-9; concentration: 8mM): 0.989 ± 0.091
NP40-soluble protein abundance (UniProt P52757|P52757-9; concentration: 10mM): 0.983 ± 0.12
NP40-soluble protein abundance (UniProt Q02040; concentration: 1mM): 1.4 ± 0.24
NP40-soluble protein abundance (UniProt Q02040; concentration: 2mM): 1.56 ± 0.34
NP40-soluble protein abundance (UniProt Q02040; concentration: 4mM): 1.8 ± 0.45
NP40-soluble protein abundance (UniProt Q02040; concentration: 6mM): 2.02 ± 0.41
NP40-soluble protein abundance (UniProt Q02040; concentration: 8mM): 2.19 ± 0.54
NP40-soluble protein abundance (UniProt Q02040; concentration: 10mM): 2.43 ± 0.62
NP40-soluble protein abundance (YWHAZ; concentration: 1mM): 0.892 ± 0.2
NP40-soluble protein abundance (YWHAZ; concentration: 2mM): 0.94 ± 0.045
NP40-soluble protein abundance (YWHAZ; concentration: 4mM): 0.896 ± 0.025
NP40-soluble protein abundance (YWHAZ; concentration: 6mM): 0.918 ± 0.17
NP40-soluble protein abundance (YWHAZ; concentration: 8mM): 0.8927 ± 0.0068
NP40-soluble protein abundance (YWHAZ; concentration: 10mM): 0.819 ± 0.066
